Test results: PubChem BioAssay
Active and inactive are the calls of the source.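 The calls were made as follows, unless noted: active = mean inhibition over 43.08%, the solvent-only control mean plus 3 SD; inactive = the rest.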

Experiments:
[1] = biological target: Nuclear receptor coactivator 3 (Homo sapiens) (UniProt Q9Y6Q9); experiment: NCOA3 GAL4-fusion reporter inhibition – cell-based, luminescence, quadruplicate, confirmation (AID 588792); conditions: HEK293 GAL4-SRC3 luciferase reporter, at 3.6 µM, stronger effect = higher value;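 also: 0% = DMSO treated cells and 100% = gossypol at 36 µM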
Sequence of Nuclear receptor coactivator 3 (Homo sapiens) (Q9Y6Q9 whole entry, looked up, the tested form may be a part): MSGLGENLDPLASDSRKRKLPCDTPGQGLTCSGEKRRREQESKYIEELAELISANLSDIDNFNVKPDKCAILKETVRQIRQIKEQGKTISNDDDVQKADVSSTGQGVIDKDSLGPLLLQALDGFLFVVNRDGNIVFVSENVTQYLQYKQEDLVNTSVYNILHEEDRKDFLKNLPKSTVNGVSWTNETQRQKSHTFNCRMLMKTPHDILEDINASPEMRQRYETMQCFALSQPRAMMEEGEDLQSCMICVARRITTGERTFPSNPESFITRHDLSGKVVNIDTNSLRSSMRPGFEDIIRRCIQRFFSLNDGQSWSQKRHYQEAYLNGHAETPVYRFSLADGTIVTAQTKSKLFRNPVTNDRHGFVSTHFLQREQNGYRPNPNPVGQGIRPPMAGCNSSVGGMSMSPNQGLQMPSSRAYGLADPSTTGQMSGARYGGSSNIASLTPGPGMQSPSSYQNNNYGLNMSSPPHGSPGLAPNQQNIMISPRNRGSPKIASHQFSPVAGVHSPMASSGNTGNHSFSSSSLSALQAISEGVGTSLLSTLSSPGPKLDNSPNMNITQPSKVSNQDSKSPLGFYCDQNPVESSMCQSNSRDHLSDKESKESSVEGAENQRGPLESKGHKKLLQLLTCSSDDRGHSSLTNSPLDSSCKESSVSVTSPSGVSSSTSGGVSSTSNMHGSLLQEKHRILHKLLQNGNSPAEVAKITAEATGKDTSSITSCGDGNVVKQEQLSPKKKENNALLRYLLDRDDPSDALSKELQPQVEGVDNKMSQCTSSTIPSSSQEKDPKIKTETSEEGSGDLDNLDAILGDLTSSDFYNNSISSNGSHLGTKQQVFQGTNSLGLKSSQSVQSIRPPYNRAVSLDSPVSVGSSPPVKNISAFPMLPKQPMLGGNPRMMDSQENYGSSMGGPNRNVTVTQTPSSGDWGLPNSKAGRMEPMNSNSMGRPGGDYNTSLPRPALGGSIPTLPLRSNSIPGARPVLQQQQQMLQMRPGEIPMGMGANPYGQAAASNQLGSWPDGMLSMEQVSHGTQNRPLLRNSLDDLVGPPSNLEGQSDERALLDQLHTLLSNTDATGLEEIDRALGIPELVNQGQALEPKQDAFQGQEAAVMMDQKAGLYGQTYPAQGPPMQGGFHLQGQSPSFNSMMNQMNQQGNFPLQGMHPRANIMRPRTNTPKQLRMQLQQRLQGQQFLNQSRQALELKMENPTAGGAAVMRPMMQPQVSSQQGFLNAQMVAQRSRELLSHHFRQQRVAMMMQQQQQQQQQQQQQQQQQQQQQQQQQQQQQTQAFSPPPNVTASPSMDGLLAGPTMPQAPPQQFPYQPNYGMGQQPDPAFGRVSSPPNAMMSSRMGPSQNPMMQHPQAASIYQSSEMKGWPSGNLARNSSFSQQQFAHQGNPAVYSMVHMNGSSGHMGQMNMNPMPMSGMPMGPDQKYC

[2] = test system: transactivating tegument protein VP16 (Human herpesvirus 1), Gal4-VP16 luciferase reporter; experiment: repression of VP16-driven luciferase reporter – cell-based, luminescence, high throughput, counter-screen for SRC3 inhibitor project (AID 588794; in the data active = inhibition above about 30%); conditions: mammalian cells, at 3.6 µM, stronger effect = higher value
[3] = StAR promoter reporter inhibitors, counter-screen for LRH-1 inverse agonist project, cell-based, luminescence, high throughput (AID 651611; in the data active = inhibition above about 28%); conditions: StAR promoter luciferase reporter counterscreen, at 3.6 µM, stronger effect = higher value
[4] = biological target: Nuclear receptor subfamily 5 group A member 2 (Homo sapiens) (UniProt O00482); experiment: NR5A2 activity suppression in reporter cells – cell-based, luminescence, confirmation (AID 651613; in the data active = inhibition above about 42%;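 also: HEK293T cells co-transfected with LRH-1 and StAR promoter luciferase reporter; 0% = vehicle wells and 100% = parental cells lacking receptor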); conditions: cell-based LRH-1 luciferase reporter, inverse agonism; at 3.6 µM; stronger effect = higher value
Sequence of Nuclear receptor subfamily 5 group A member 2 (Homo sapiens) (O00482 whole entry, looked up): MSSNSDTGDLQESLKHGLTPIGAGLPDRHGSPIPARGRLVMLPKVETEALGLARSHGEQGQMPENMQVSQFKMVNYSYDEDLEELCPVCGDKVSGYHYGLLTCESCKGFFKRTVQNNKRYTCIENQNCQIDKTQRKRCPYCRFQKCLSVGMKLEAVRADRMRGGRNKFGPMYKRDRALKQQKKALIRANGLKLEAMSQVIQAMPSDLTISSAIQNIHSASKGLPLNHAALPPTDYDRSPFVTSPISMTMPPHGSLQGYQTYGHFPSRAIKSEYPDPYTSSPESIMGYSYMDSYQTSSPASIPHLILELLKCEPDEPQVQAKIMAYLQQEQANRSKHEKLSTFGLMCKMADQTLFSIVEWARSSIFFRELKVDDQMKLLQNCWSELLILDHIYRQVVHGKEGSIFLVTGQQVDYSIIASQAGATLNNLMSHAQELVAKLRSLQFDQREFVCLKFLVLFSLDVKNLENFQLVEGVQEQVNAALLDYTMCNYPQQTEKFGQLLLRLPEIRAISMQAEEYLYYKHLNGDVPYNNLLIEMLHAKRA

[5] = biological target: Steroidogenic factor 1 (Homo sapiens) (UniProt Q13285); experiment: inverse agonism at SF1 nuclear receptor – cell-based, luminescence, high throughput, counter-screen for LRH-1 inverse agonist project (AID 651614; in the data active = inhibition above about 44%;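 also: cells cotransfected with StAR promoter reporter and SF1 expression vector; 0% = vehicle on cells with receptor and 100% = vehicle on cells lacking receptor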); conditions: cell-based SF1 luciferase reporter, at 3.6 µM, stronger effect = higher value
Sequence of Steroidogenic factor 1 (Homo sapiens) (Q13285 whole entry, looked up, the tested form may be a part): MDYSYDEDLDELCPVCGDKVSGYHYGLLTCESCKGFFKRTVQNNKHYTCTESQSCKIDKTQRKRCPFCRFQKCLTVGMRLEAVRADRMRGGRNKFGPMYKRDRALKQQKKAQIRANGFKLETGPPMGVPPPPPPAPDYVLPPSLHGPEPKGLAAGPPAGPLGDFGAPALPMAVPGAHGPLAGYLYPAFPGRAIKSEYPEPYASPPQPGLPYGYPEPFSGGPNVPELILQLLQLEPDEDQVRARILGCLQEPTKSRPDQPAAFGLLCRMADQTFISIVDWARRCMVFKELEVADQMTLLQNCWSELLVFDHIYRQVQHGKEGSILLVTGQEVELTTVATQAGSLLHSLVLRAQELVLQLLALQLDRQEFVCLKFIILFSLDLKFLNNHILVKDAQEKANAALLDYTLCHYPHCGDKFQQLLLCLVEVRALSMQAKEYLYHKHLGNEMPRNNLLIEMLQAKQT

[6] = compounds suppressing VP16-driven luciferase signal – cell-based, luminescence, high throughput, counter-screen for LRH-1 inverse agonist project (AID 651615; in the data active = inhibition above about 33%); conditions: Gal4-VP16 luciferase reporter cells, at 3.6 µM, stronger effect = higher value
[7] = test system: transactivating tegument protein VP16 (Human herpesvirus 1); experiment: compounds suppressing VP16-driven luciferase signal – cell-based, luminescence, single concentration, counter-screen for SRC2 inhibitor project (AID 652007; in the data active = inhibition above about 36%); conditions: cell-based VP16 transactivation luciferase reporter, at 8.9 µM, stronger effect = higher value
[8] = biological target: Nuclear receptor coactivator 2 (Homo sapiens) (UniProt Q15596); experiment: inhibition of GAL4-SRC2 driven luciferase expression – cell-based, luminescence, HEK293, triplicate, confirmation (AID 652008;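 active = mean inhibition above 46.5%, the solvent-only control mean plus 3 SD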;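 also: 0% = DMSO-treated cells and 100% = Gossypol at 36 µM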); conditions: HEK293 GAL4-SRC2 luciferase reporter, at 8.9 µM, stronger effect = higher value
Sequence of Nuclear receptor coactivator 2 (Homo sapiens) (Q15596 whole entry, looked up, the tested form may be a part): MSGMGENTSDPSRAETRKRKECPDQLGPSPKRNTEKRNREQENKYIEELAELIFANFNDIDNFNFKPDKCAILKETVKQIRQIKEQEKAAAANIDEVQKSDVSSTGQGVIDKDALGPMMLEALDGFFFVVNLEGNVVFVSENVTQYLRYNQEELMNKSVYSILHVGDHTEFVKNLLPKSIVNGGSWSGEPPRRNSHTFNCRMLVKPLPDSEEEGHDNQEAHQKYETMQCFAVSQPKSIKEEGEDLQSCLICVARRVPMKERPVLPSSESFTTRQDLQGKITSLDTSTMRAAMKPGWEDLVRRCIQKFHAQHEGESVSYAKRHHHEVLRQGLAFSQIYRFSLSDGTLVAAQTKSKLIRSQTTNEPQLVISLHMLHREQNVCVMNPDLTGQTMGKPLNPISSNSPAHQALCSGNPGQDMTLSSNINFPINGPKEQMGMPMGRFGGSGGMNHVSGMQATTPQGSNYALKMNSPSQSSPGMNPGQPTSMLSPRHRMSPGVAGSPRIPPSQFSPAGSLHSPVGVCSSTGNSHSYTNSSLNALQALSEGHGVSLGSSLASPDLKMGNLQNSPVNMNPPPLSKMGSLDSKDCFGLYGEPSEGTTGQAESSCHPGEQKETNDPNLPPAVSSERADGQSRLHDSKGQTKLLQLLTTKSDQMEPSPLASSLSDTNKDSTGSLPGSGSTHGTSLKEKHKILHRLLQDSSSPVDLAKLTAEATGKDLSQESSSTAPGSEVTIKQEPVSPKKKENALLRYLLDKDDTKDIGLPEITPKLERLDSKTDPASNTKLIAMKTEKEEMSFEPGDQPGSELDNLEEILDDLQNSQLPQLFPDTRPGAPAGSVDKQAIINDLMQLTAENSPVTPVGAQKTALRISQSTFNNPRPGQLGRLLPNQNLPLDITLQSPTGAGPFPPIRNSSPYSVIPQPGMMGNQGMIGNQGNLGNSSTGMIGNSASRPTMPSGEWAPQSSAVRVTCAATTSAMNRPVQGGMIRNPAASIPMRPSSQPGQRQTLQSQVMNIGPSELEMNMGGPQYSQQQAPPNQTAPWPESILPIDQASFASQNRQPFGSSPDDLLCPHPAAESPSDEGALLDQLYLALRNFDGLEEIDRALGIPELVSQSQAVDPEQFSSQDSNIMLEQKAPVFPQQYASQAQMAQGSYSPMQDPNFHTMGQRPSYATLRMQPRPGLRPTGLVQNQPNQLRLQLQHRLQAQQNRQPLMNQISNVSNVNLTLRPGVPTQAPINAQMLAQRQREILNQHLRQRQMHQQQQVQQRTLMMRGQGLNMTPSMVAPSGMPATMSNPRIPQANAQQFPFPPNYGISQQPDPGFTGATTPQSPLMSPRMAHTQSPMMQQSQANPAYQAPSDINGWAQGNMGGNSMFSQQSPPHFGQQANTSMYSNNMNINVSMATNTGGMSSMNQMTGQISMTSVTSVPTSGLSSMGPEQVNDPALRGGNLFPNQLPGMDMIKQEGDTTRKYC

Measured: inhibition

Clc1cccc(CNc2ccn3nc(-c4ccc(OCc5ccccc5)cc4)cc3n2)c1
active: [2] 35.7% | [5] 51% | [6] 56.4%
inactive: [1] -4.23% | [3] 23.4% | [4] 40.9%

Cc1cc(C)cc(NC(=O)c2ccc([N+](=O)[O-])o2)c1
inactive: [1] 22.4% | [2] 2.31% | [6] 20%
active: [3] 53% | [4] 76.3% | [5] 74.7%

CCOc1ccc(OCc2ccc(C(=O)NN=Cc3ccc[nH]3)cc2)cc1
active: [2] 78.4% | [3] 76.2% | [4] 104% | [5] 90.6% | [6] 87.1%
inactive: [1] 38.9%

CCOc1cc(/C=C2\CCC/C(=C\c3cc(Cl)c(O)c(OCC)c3)C2=O)cc(Cl)c1O
active: [1] 43.9% | [4] 47.7% | [5] 61.1% | [6] 46.4%
inactive: [2] 21.8% | [3] 11.2%

COc1cc(C)c(Br)cc1S(=O)(=O)NCc1ccncc1
active: [2] 30.9% | [4] 49% | [6] 38%
inactive: [1] 9.21% | [3] 14.3% | [5] 38.5%

CC(=O)Nc1ccc(Oc2sc(C(=O)c3ccccc3)c(N)c2C#N)cc1
active: [3] 35.8% | [4] 70.9% | [5] 66.7%
inactive: [1] 20.5% | [2] -3.87% | [6] 7.59% | [7] 14.6% | [8] 32.6%

COC(=O)c1ccc2c(=O)n(CCCCCC(=O)O)c(=S)[nH]c2c1
inactive: [1] 16.4% | [2] 15.1% | [7] 6.79% | [8] 32.2%
